# Screening data as filed in PubChem.
# Cycloheximide cs: affects cycloheximide protein synthesis inhibition readout, counter-screen; cell reporter, cycloheximide protein synthesis inhibition counterscreen; max response, %; 300,000 compounds, 12% hits; in the data active = max response mostly above about 13%, no sharp cut-off; inactive = mostly below about 14%; note: read at 38.3 µM for the half of the compounds with a filed dose; 0% is about no effect
# Shiga inhibitor: Shiga toxin inhibition. 290,000 compounds, 9.2% hits. inhibition, % at 38.7 µM. Vero cells, Shiga toxin protein synthesis inhibition reporter; in the data active = inhibition mostly above about 28%, no sharp cut-off; inactive = mostly below about 43%; note: 0% is about no effect
# Sm TGR inh: S. mansoni TGR enzyme inhibition. purified TGR, DTNB reduction, TNB absorbance 405 nm. Potency, µM (doses to about 114 µM), for the others: at the top dose activity change, negative = inhibition, usual class: inhibitors. 360,000 compounds, 3% hits. AID 485364; active = well fitted inhibition curve with a large enough effect; inconclusive = small, poorly fitted or top-dose-only effect; inactive = no such curve, though single readings can be large or run the other way; note: potency is the fitted concentration of half-maximal effect; % is set by controls: 0 for no effect and ±100 for the full control effect; nearly all actives have a fitted effect of over 60% in size
#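 TGR 20 nM + NADPH 100 uM (dispensed conc.), cpd preinc 15 min RT; start with NADPH (500 uM addition) then DTNB (15 mM addition). Kinetic TNB absorbance, 405 nm filter. Four-parameter Hill fit across titration.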
# FMDV inh: foot and mouth disease virus antiviral activity | Potency, µM (top dose mostly 57.9 µM), for the others: at the top dose activity change, negative = inhibition, usual class: inhibitors | 410,000 compounds, 1.2% hits | FMDV antiviral cell-based qHTS; calls by dose curve; tested in HEK293T cells; note: read-out not given here; potency is the fitted concentration of half-maximal effect; % is set by controls: 0 for no effect and ±100 for the full control effect; nearly all actives have a fitted effect of over 45% in size
# The depositor's hits bear a star; ? = inconclusive; . = no result shown. An excerpt weighted towards active compounds, which were near 12% of everything screened.
SMILES,Cycloheximide cs,Shiga inhibitor,Sm TGR inh,FMDV inh
Cc1cccc(NS(=O)(=O)c2ccc(NC(=O)N3CCCC3)cc2)c1,.,.,10%,-13%
CCCCCn1c(=O)[nH]c2cc(C(=O)NC(C)CC)ccc2c1=O (stereo unspecified),.,.,5%,-3%
N#Cc1ccc[n+](CC(=O)c2ccc(NC(=O)c3ccccc3)cc2)c1,14,32*,-20%,33%
C/C(=N\NC(=O)CNC(=O)c1ccc2c(c1)OCO2)c1ccco1,2,15,1%,5%
Cc1cccc(CN2C(=O)c3ccccc3Sc3ccc(C(=O)NCc4cccs4)cc32)c1,.,.,10%,-3%
C/C(=N\Nc1nc(-c2ccccc2)cs1)c1cccs1,75*,118*,-19%,0%
CCN(CC)c1ccc2cc(C(C)=O)c(=O)oc2c1,23,80*,8%,50%
COc1ccc(C2=Nn3c(nnc3-c3cccc(OC)c3)SC2)cc1,-9,-1,.,.
O=C(CCN1C(=O)S/C(=C\c2cccs2)C1=O)NC1=NCCS1,17*,32,-1%,-9%
O=C(c1ccco1)N1CCN(c2ccc(Cl)cc2)CC1,37*,79*,-26%,30%
CCCCc1[nH]c(=O)c(C#N)c2c1CSC(C)(C)C2,-2,-18,32µM*,0%
Cc1oc2cc3oc(=O)c(CCC(=O)NCCN4CCOCC4)c(C)c3cc2c1C,29*,31*,-11%,20%
Cc1ccc2c(CC(=O)NCc3ccccc3)coc2c1C,.,.,4%,-4%
COc1ccc(/C=N/NC(=O)c2ccccc2OCc2ccccc2)c(OC)c1,30*,64*,2%,-16%
Cc1ccc(Nc2nc3ccc(C)cc3nc2-n2nc(C)cc2C)c(C)c1,.,.,10%,-8%
Cc1ccc(C(=O)NC(=C(Cl)Cl)S(=O)(=O)c2ccccc2)cc1,103*,161*,0%,?
Cc1ccccc1Cn1cc(NC(=O)c2noc(C(C)C)c2[N+](=O)[O-])cn1,0,3,-12%,-3%
NC1=C(Br)C(=O)c2ncccc2C1=O,.,.,.,4µM*
O=C(c1cc(COc2ccc3ncccc3c2)on1)N1CCCCCC1,18,49*,.,-6%
COc1ccc(-c2cc(C(F)F)n3ncc(C(=O)Nc4c(C)n(C)n(-c5ccccc5)c4=O)c3n2)cc1,-2,-10,5%,-17%
CCOc1ccc(-n2c(SCC(=O)Nc3cc(C)ccc3C)nc3c([nH]c4ccccc43)c2=O)cc1,.,.,3%,0%
c1ccc(-c2cn3c(n2)-c2ccccc2C3)cc1,26*,45*,-1%,-70%
O=C(/C(Br)=C/Nc1cc(Cl)ccc1Cl)C(F)(F)F,10,9,22µM*,0%
Cn1ncc(Br)c1C(=O)Nc1cccc(C(F)(F)F)c1,10,-15,10%,-12%
CCc1ccc(-c2nc(CS(=O)CC(=O)NC3CC3)c(C)o2)cc1 (stereo unspecified),10,12,4µM*,20%
COc1ccc(-c2nc3cnc(N4CCOCC4)nc3n(C[C@H]3CCCO3)c2=O)cc1,.,.,.,-10%
